The text below walks through data of PubChem BioAssay (NCI).

About 83,000 compounds went through this panel and 20% of them were active in at least one assay; those are over-represented in the sample as a whole.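 Note: values are percent growth. 100 is the growth of untreated cells, values between 100 and 0 indicate rising inhibition; between -100 and 0 indicates cell death.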 Unmarked numbers belong to inactive results. Calls of active or inactive are those of the source. The calls were made as follows: active = growth percent below 10; inactive = the rest.

Some test systems named below: SK-MEL-2 melanoma; EKVX NSCLC; SN12C renal; UO-31 renal; TK-10 renal; ACHN renal; CAKI-1 renal; A498 renal; CCRF-CEM leukemia; MOLT-4 leukemia.
Assay in all cases: NCI-60 one-dose screen, 48 h (100 = growth as untreated, 0 = no growth, -100 = all killed)
What all share (settings): 10 µM unless noted

`C[C@]12CC[C@@H]3c4ccc(O)cc4CC[C@H]3[C@@H]1C[C@H](O)[C@@H]2O`: the growth in the assay with SK-MEL-2 melanoma was 104%; with EKVX NSCLC, 67.4%; in the assay with SN12C renal it was 94.9%; with UO-31 renal it was 78.2%; with TK-10 renal it was 100%; in the assay with ACHN renal, 93.7%. In addition, the growth in the assay on CAKI-1 renal is 90.5%; with A498 renal, 92.6%; in the assay on CCRF-CEM leukemia, 103%; with MOLT-4 leukemia, 109%.
`C=C(C)[C@@H]1CC[C@]2(C(=O)OC)CC[C@]3(C)[C@H](CC[C@@H]4[C@@](C)(CC/C(N)=N/O)[C@H](C(=C)C)CC[C@]43C)[C@@H]12`: the growth is 97.9% in the assay on SK-MEL-2 melanoma; 97% in the assay on EKVX NSCLC; 97.2% in the assay with SN12C renal; 93% in the assay with UO-31 renal; 105% in the assay with TK-10 renal; 101% in the assay on ACHN renal. Also, the growth in the assay with CAKI-1 renal is 77.7%; with A498 renal, 95.1%; in the assay with CCRF-CEM leukemia, 107%; with MOLT-4 leukemia, 92.4%.
Turning to `Cc1ccc(Cc2cnc(NC(=O)/C=C/c3cccc(C)c3)s2)cc1`, the growth in the assay with SK-MEL-2 melanoma was 51.6%; in the assay with EKVX NSCLC it was 29.4%; in the assay with SN12C renal, 31.4%; in the assay on UO-31 renal, 33.7%; in the assay with TK-10 renal it was 28.3%; with ACHN renal, 12.1%. Also, the growth in the assay on CAKI-1 renal is 12.5%; in the assay with A498 renal, -5.43% (active); with CCRF-CEM leukemia, 9.04% (active); in the assay with MOLT-4 leukemia, 16.7%.
On to `Clc1ccc2[nH]cc(-c3nc(-c4c[nH]c5ncccc45)cs3)c2c1`, for which the growth is 48.1% with SK-MEL-2 melanoma; 42.7% in the assay with EKVX NSCLC; 56.7% in the assay with SN12C renal; 22.2% in the assay with UO-31 renal; 46.1% with TK-10 renal; 25.9% in the assay on ACHN renal. The growth is 17.1% in the assay with CAKI-1 renal, 60.2% with A498 renal, 31.2% in the assay with CCRF-CEM leukemia and 16.1% with MOLT-4 leukemia.
On to `C[C@H]1OC(=O)/C=C/[C@@H](O)[C@@H](O)CCCCCCCC[C@@H]1O`, for which the growth in the assay with SK-MEL-2 melanoma was 102%; in the assay on EKVX NSCLC, 99.6%; with SN12C renal, 101%; in the assay with UO-31 renal, 82.6%; in the assay with TK-10 renal, 96.9%; in the assay on ACHN renal, 100%. In addition, the growth in the assay with CAKI-1 renal is 96.3%; with A498 renal, 71.1%; in the assay with CCRF-CEM leukemia, 62.4%; in the assay on MOLT-4 leukemia, 106%.
As to `Cc1nc([P+](c2ccccc2)(c2ccccc2)c2ccccc2)c(Sc2sc(-c3ccccc3)nc2[P+](c2ccccc2)(c2ccccc2)c2ccccc2)o1`, the growth in the assay with SK-MEL-2 melanoma was 3.95% (active); in the assay on EKVX NSCLC it was 14.8%; in the assay with SN12C renal, 7.4% (active); with UO-31 renal it was 20.9%; in the assay with TK-10 renal, 38.7%; with ACHN renal, 17.3%. Further, the growth with CAKI-1 renal was 15.4%; with A498 renal it was -9.69% (active); in the assay on CCRF-CEM leukemia, 18.4%; with MOLT-4 leukemia, 13%.
On to `Nc1c(C(=O)Nc2c(Cl)cccc2Cl)sc2nc3c(cc12)C(=O)CCC3`, for which the growth with SK-MEL-2 melanoma is 27.3%; in the assay on EKVX NSCLC, 76%; in the assay on SN12C renal, 47.6%; in the assay on UO-31 renal, 48.3%; in the assay on TK-10 renal it was 59.5%; in the assay on ACHN renal it was 50.9%. Besides, the growth in the assay with CAKI-1 renal was 41.5%; in the assay on A498 renal it was 2.03% (active); with CCRF-CEM leukemia it was 54.8%; in the assay with MOLT-4 leukemia, 65.3%.
`COc1cc(/C=C/c2cc(/C=C/c3ccc(O)c(OC)c3)n(-c3ccc(Cl)cc3)c(=O)n2)ccc1O`: the growth with SK-MEL-2 melanoma was 92.6%; with EKVX NSCLC, 78.1%; in the assay on SN12C renal, 80.8%; in the assay with UO-31 renal, 64.9%; with TK-10 renal, 118%; in the assay with ACHN renal it was 83.1%. Besides, the growth was 92.9% with CAKI-1 renal, 102% in the assay with A498 renal, 44.2% with CCRF-CEM leukemia and 43% in the assay on MOLT-4 leukemia.
For the compound `Nc1c(C(=O)Nc2c(Cl)cccc2Cl)sc2nc3c(cc12)CCCC3`, the growth with SK-MEL-2 melanoma is 75.8%; with EKVX NSCLC, 102%; with SN12C renal it was 69.6%; in the assay with UO-31 renal, 84.3%; in the assay on TK-10 renal, 90.2%; with ACHN renal, 87.7%. For the same compound, the growth in the assay with CAKI-1 renal was 79.3%; in the assay on A498 renal it was 79.7%; in the assay with CCRF-CEM leukemia, 55.1%; in the assay with MOLT-4 leukemia, 46.9%.
Consider `c1cc(N2CCCC2)c2nc(-c3[nH]ncc3Nc3ncnc4[nH]ccc34)[nH]c2c1`, for which the growth with SK-MEL-2 melanoma was -42.1% (active); in the assay with EKVX NSCLC it was -31% (active); in the assay on SN12C renal, -13.7% (active); in the assay on UO-31 renal, -20.3% (active); in the assay on TK-10 renal, -26.4% (active); with ACHN renal it was -14.6% (active). The growth was -33.2% (active) with CAKI-1 renal, -79.5% (active) in the assay with A498 renal, 1.97% (active) in the assay with CCRF-CEM leukemia and 1.93% (active) with MOLT-4 leukemia.
For `CN1CCN(CCOc2ccc(-c3cnc4c(-c5cccc(F)c5)cnn4c3)cc2)CC1`, the growth is 97.8% in the assay with SK-MEL-2 melanoma; 76.3% with EKVX NSCLC; 60.6% in the assay on SN12C renal; 39.2% in the assay with UO-31 renal; 102% in the assay with TK-10 renal; 70.2% in the assay on ACHN renal. The growth in the assay with CAKI-1 renal is 64.5%; in the assay with A498 renal, 45.2%; in the assay with CCRF-CEM leukemia, 20.9%; in the assay on MOLT-4 leukemia, 16.6%.
On to `COc1ccc(C2CC(=O)c3c(nc4ccc(Cl)cc4c3N)C2)cc1` (stereo not given), for which the growth is 118% with SK-MEL-2 melanoma; 97.6% in the assay on EKVX NSCLC; 101% in the assay with SN12C renal; 92.2% with UO-31 renal; 80.6% in the assay with TK-10 renal; 105% in the assay with ACHN renal. The growth in the assay with CAKI-1 renal is 88.5%; in the assay with A498 renal, 100%; in the assay with CCRF-CEM leukemia, 91.6%; in the assay with MOLT-4 leukemia, 95.1%.
Consider `COCCNC1=C(Cl)C(=O)c2ccccc2C1=O`, for which the growth was 103% in the assay on SK-MEL-2 melanoma; 108% in the assay with EKVX NSCLC; 95.2% in the assay with SN12C renal; 115% with UO-31 renal; 138% in the assay with TK-10 renal; 104% with ACHN renal. For the same compound, the growth in the assay with CAKI-1 renal is 116%; with A498 renal it was 81.3%; in the assay on CCRF-CEM leukemia, 99.7%; in the assay on MOLT-4 leukemia, 108%.
